Sampled rows, rich in hits. Any-hit rate of the full collection: about 11%.
Lmaj promast = inhibitors of Leishmania major promastigote growth. Leishmania major promastigotes, resazurin fluorescence viability. inhibition, % at 10 µM. 200,000 tested, 9% active. AID 1063; in the data active means inhibition above about 50%;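 further: promastigotes grown with compound for 44 hours at 28 °C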
WT yeast gro inh = growth inhibition of WT yeast, mitochondrial fusion screen; mitochondrial fusion phenotypic screen, WT strain; inhibition, % at 10 µM; 190,000 tested, 2.1% active; AID 1362; in the data active means inhibition above about 58%; tested in S. cerevisiae
Insulin prom inh = TRM-6 insulin promoter activity inhibition; 130,000 tested, 0.9% active; TRM-6 cells (human fetal islet line), insulin promoter-eGFP reporter, imaging; reporter expression induced with tamoxifen; inhibition, % at 2 µM; AID 1273;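 active means inhibition above the mean plus 3 SD, with well images judged a real hit on visual review, cut at about 60% in these data, passing the limit was not always enough; inconclusive means inhibition over the cutoff but images rejected on review; inactive means inhibition not above the cutoff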
Ins promoter up = MIN6 insulin promoter up-regulation; MIN6 insulin promoter-GFP reporter, high-content imaging; hits give high values; z-score at 5 µM; 190,000 tested, 0.3% active; AID 1625;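 active means z-score above 3 at 5 µM with at least 500 cells counted in the well; inconclusive means wells under 500 cells, flagged as cytotoxic or low count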
Autophagy HCS = alters autophagy in cells; MEF GFP-LC3 puncta imaging; test concentration mostly 10 µM; calls only at 10 µM (by protocol); 190,000 tested, 0.98% active;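 active means percentage of spot-positive cells more than 3 SD above its plate mean, without a fluorescence outlier flag or 80% toxicity; inconclusive means no clear call, values can overlap the other calls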
Each line names hits and unclear results; the compound was inactive in the other large screens.

CCOc1ccc(C2=C(C=C(C#N)C#N)C(c3ccccc3)c3ccccc3O2)cc1 (stereo not drawn)	none
CN(C1CCCC1)C1CCN(C(=O)CNC(=O)/C=C/c2cccc(C(F)(F)F)c2)CC1	Lmaj promast 76.3
COCCCNC(=O)Cn1c(=O)n(CCCCCC(=O)NCc2ccc3c(c2)OCO3)c(=O)c2sccc21	none
O=C(OCC(=O)c1c[nH]c2ccccc12)c1cc2ccccc2cc1O	Lmaj promast 62
Cc1cc(C)nc(SCc2cnc(C)nc2N)n1	none (no result: Ins promoter up)
Cc1ccccc1N1CCN(C2=NC(=O)/C(=C/c3cn[nH]c3-c3ccccc3)S2)CC1	none
COC(=O)c1c(NC(=O)CC2Nc3cc(C)c(C)cc3NC2=O)sc(C)c1C (stereo not drawn)	Ins promoter up 6.4 (no result: Insulin prom inh)
CCCCC(=O)NC(c1ccco1)c1c(O)ccc2ccccc12 (stereo not drawn)	Lmaj promast 67
COc1ccc(C/C(N)=N/OC(C)=O)cc1OC	none
CC(C)c1c(O)cc(-c2ccncc2)n(-c2ccc(Cl)cc2)c1=O	Lmaj promast 54.4
Cc1ccc2c(CSc3nnc(C4CC4)n3N)cc(=O)oc2c1C	WT yeast gro inh 96 (no result: Insulin prom inh)
CCOC(=O)N1CCN(C(=S)Nc2ccc(C)cc2)CC1	none
O=C(NNC(=O)C(Cl)Cl)c1cnn(-c2ccccc2)c1C(F)(F)F	none (no result: Lmaj promast, WT yeast gro inh, Insulin prom inh, Autophagy HCS)
CC(C)(C)c1ccc(C(=O)NC(=S)NNC(=O)c2cccs2)cc1	WT yeast gro inh 77
CCN(CC)S(=O)(=O)c1ccc(C(=O)OC2CCCCC2CN(C)C)cc1 (stereo not drawn)	none
C=CCSc1nc(Oc2ccccc2)c2sccc2n1	none
O=C(/C=C/c1cccc2ccccc12)c1ccncc1	Lmaj promast 100 (no result: Insulin prom inh)
O=C(c1ccc(NC(=S)NCc2ccco2)cc1)N1CCOCC1	none
COc1cccc(C(=O)/C=C/Nc2cc(C)ccc2O)c1	Autophagy HCS active
C/C(=N\NC(=O)COc1ccc(C(C)(C)C)cc1)c1ccc(N2CCOCC2)cc1	Lmaj promast 74
CCC(=O)NC(NC(=S)Nc1cccc2cccnc12)C(Cl)(Cl)Cl (stereo not drawn)	none
O=C(c1cccs1)N(Cc1ccco1)c1nc(-c2ccc(F)cc2)cs1	none (no result: Ins promoter up)
CNC(=S)N/N=C(\C)c1ccc(N2CCOCC2)cc1	none (no result: Insulin prom inh)
CC1CCCC(NC(=S)NC(=O)c2ccccc2Br)C1C (stereo not drawn)	WT yeast gro inh 63.2 (no result: Ins promoter up)
Cc1nn(-c2ccccc2)c(C)c1/C=C/C(=O)OC(C)C(=O)Nc1ncc(Cl)cc1Cl (stereo not drawn)	none
O=C(CCn1c(=O)c2ccccc2n(CC(=O)NC2CCCC2)c1=O)NCc1ccco1	Lmaj promast 100
COc1cc(OC)c(NC(=O)C(=O)CC(=O)c2ccc(C)cc2C)cc1Cl	Lmaj promast 100 (no result: Ins promoter up)
CC1CCCN(C(=S)Nc2ccc3nc4n(c(=O)c3c2)CCCCC4)C1 (stereo not drawn)	none
COc1ccc(OC)c(/C(O)=C/C(=O)C(=O)Nc2cc(C)ccc2OC)c1	Lmaj promast 93
O=C(CN1CCCN(S(=O)(=O)c2ccc(Br)cc2)CC1)Nc1ccc2c(c1)OCO2	Lmaj promast 86.4 (no result: Ins promoter up)
O=C(CN1CCN(Cc2ccc3c(c2)OCO3)CC1)Nc1ccc2c(c1)OCCO2	Lmaj promast 91
O=[N+]([O-])c1ccc(-c2ccc(/C=N/Nc3nc(N4CCCCC4)nc(N4CCCCC4)n3)o2)cc1	Autophagy HCS active (no result: Ins promoter up)
COc1ccc(NC(=O)c2ccc3ccccc3n2)cc1S(=O)(=O)Nc1ccccc1Cl	Lmaj promast 98
CCn1nc(C)c(CNC(=O)CCc2nnc(Cc3c[nH]c4ccccc34)o2)c1C	none (no result: Insulin prom inh)
CCN1CCCC(CO)(Cc2ccccc2)C1 (stereo not drawn)	none
Cc1cccc(/C=N\NC(=O)c2ccc(Cl)cc2)c1O	Lmaj promast 72 (no result: Ins promoter up)
CCOc1ccc(/C=N/OCC(=O)NC(c2ccccc2)c2ccccc2)cc1	Lmaj promast 77, Ins promoter up inconclusive
CCCC(=O)N1CCN(Cc2ccc3c(c2)OCO3)CC1	none
COc1ccc(-c2nn(-c3ccccc3)cc2/C=N/NC(=O)c2cccc(S(=O)(=O)Nc3ccccc3OC)c2)cc1	Lmaj promast 52
Cc1cc(C(C)(C)C)ccc1OCCN1CCCC1	Lmaj promast 96 (no result: Insulin prom inh)
COC(=O)C1=C(C)N(CCc2c[nH]c3ccccc23)C(=O)C1	none
Cc1cccc(C)c1NC(=S)NC1CCCCC1	WT yeast gro inh 70
CCCCC(c1nnnn1CC1CCCO1)N1CCN(c2nc3ccccc3s2)CC1 (stereo not drawn)	Lmaj promast 99 (no result: Insulin prom inh)
CC(C)C(=O)Nc1ccc2c(c1)nc1n2CCSC1	Insulin prom inh 76
O=C(COc1cccc2ccccc12)Nc1nc2ccccc2[nH]1	WT yeast gro inh 67.0 (no result: Ins promoter up)
CCOC(=O)N1CCN(C(=O)CSc2nnc(COc3ccc(Cl)cc3)o2)CC1	none (no result: Insulin prom inh, Ins promoter up)
Cc1ccc(-c2nc3ncccc3o2)cc1NC(=O)c1cccs1	Lmaj promast 94.8
O=C(N1CCN(c2ccccn2)CC1)C(Cl)(Cl)Cl	Insulin prom inh inconclusive
CCOC(=O)c1ccccc1NC(=O)CSc1nc(N)cc(=O)[nH]1	none (no result: Lmaj promast, WT yeast gro inh, Insulin prom inh, Autophagy HCS)
COC(=O)c1cc(COc2ccc3c4c(c(=O)oc3c2)CCC4)c(C)o1	none (no result: Ins promoter up)
COc1ccc(OC)c(S(=O)(=O)Nc2ccc(F)cc2)c1	none
CC(=O)c1c(COC(=O)c2ccncc2)nc2ccccc2[n+]1[O-]	Ins promoter up 4.2 (no result: Insulin prom inh)
O=C(c1ccc2c3c(cccc13)CC2)C1CCCN(Cc2ccc(OCCO)cc2)C1 (stereo not drawn)	Lmaj promast 88 (no result: Insulin prom inh)
Cc1ccc(NC(=S)N2CCC(c3ccc(C)cc3)C2)cc1 (stereo not drawn)	WT yeast gro inh 75 (no result: Insulin prom inh)
CC1CCCCN1CCn1c(=S)[nH]c2cc3c(cc2c1=O)OCO3 (stereo not drawn)	none
O=S(=O)(c1ccc(Cl)cc1)N1CCN(C2CCN(Cc3ccccc3)CC2)CC1	Lmaj promast 99
Cc1cccc(Cn2nc(-n3cccc3)c3c(C)cc(C)nc32)c1	WT yeast gro inh 62
CCCOC(=O)c1c(NC(=O)CCCn2nc([N+](=O)[O-])cc2C)sc(C(=O)OC)c1C	none
Cc1cccc(C)c1OCCNC(=O)C(=O)NCc1ccco1	none (no result: Insulin prom inh)
COc1ccc(-c2cc(-c3n[nH]c(=S)n3-c3cccc4ccccc34)[nH]n2)cc1	none (no result: Insulin prom inh)
CCC(C)(C)n1nnnc1C(c1ccc(C)cc1)N(Cc1ccco1)Cc1cccs1 (stereo not drawn)	none
CC1CCN(CCCOc2ccc(OCc3ccccc3)cc2)CC1	Lmaj promast 100.2
CCc1ccc(OCC(=O)N/N=C(\C)c2ccccc2OC(F)F)cc1	Ins promoter up inconclusive (no result: Insulin prom inh)
COc1ccc(C(=O)Nc2ccccc2)cc1S(=O)(=O)Nc1cc(C)on1	none
COc1ccc(-c2[nH]c(-c3ccc(SC)cc3)nc2SCC(=O)Nc2nccs2)cc1	Lmaj promast 96
CCC(=O)Nc1ccc2c(c1)nc1n2CCSC1	none (no result: Insulin prom inh)
COc1ccc(Cl)cc1S(=O)(=O)N1CCN(c2ccc(F)cc2)CC1	Lmaj promast 76.6
CCOc1ccc2ncc(S(=O)(=O)c3ccccc3)c(N3CCC4(CC3)OCCO4)c2c1	Lmaj promast 86

Source: PubChem BioAssay
